Data reported in PubChem BioAssay (EPA / NIEHS).
Where “and” joins values, the source holds several entries; their conditions need not be identical. Identical values can stand only once. Inconclusive results are not listed. Where a structure was tested more than once in an assay, its records may differ in their call. Calls of active or inactive are those of the source. The calls were made as follows, unless noted: active = hit-call score of the fitted dose curve at least 0.9, where 1 is the maximum; inactive = score below 0.9.

Tests used:
[1] = CCTE_Shafer_MEA_dev_mutual_information_norm: CCTE's Neural Network Formation Assay for Mutual Information Normalization, Shafer Lab (AID 2284091);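 as to AC50: mutual information between electrodes summarised as area under curve across four recording days; potency is for a decrease in mutual information relative to DMSO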
Procedure, shortened: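 Primary rat cortical neurons on PEI-coated 48-well MEA plates, 1.5 x 10^5 cells/well, exposed from day 0 through day 12 with re-dosing at DIV 5 and 9. Mutual information between electrodes recorded days 5, 7, 9, 12; trapezoidal AUC, loss-of-signal fit versus DMSO.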

[2] = CCTE_Shafer_MEA_dev_correlation_coefficient_mean: CCTE's Neural Network Formation Assay for Mean Correlation Coefficient, Shafer Lab (AID 2284093);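 as to AC50: well mean pairwise spike train correlation integrated as AUC over recording days 5 to 12; potency fitted for loss of correlation relative to DMSO vehicle wells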
Procedure, shortened: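 Rat cortical cultures, 1.5 x 10^5 cells/well, dosed from day 0 for 12 days. Spontaneous spikes recorded DIV 5/7/9/12; electrode-pair correlation coefficients averaged, AUC taken. Fit in loss direction vs DMSO.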

[3] = UKN2_HCS_IMR90_neural_migration: University of Konstanz (UKN) Leist Lab Neural Crest Cell Migration Assay in human induced IMR90 Pluripotent Stem Cells (UKN2) (AID 2284204); conditions: actives raise or lower the signal
Procedure, shortened: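 iPSC-derived IMR90 neural crest cells seeded around stoppers on PLO/laminin/fibronectin; migration started in N2-S medium with EGF/FGF, compounds added after 24 h for 24 h. Migration into cell-free area imaged after calcein-AM/Hoechst staining; bidirectional fit versus DMSO.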

[4] = IUF_NPC1b_proliferation_BrdU_72hr: Leibniz Research Institute for Environmental Medicine (IUF) 72-hour Neural Progenitor Cell Bromodeoxyuridine (BrdU) Proliferation Assay (NPC1b) (AID 2284207)
Procedure, shortened: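 BrdU luminescence ELISA quantified DNA synthesis over the last 16 h of a 72 h exposure, fitted against DMSO. Primary hNPC spheres from gestational week 16-19 cortex grown with EGF/FGF at 37C, pH 7.2-7.6.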

[5] = IUF_NPC1a_proliferation_area_72hr: Leibniz Research Institute for Environmental Medicine (IUF) 72-hour Neural Progenitor Cell Proliferation Area Assay (NPC1a) (AID 2284208)
Procedure, shortened: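 Proliferation is scored as sphere area gain in primary human fetal neural progenitors treated for 72 h in EGF/FGF-containing medium. Viability, LDH and BrdU readouts come from the same wells.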

[6] = IUF_NPC1_viability_72hr: Viability Assessment at 72 hours in the Leibniz Research Institute for Environmental Medicine (IUF) Neural Progenitor Cell Proliferation Assay (NPC1) (AID 2284209)
Procedure, shortened: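 hNPC spheres, 1/well, EGF+FGF medium, 37C/5% CO2; dosed day 0, 72 h, no re-dosing. Resazurin reduction (alamar blue) fluorescence; DMSO = negative control/baseline; growth-factor-free wells as positive control.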

[7] = CCTE_Mundy_HCI_Cortical_Synap_Neur_Matur_NeuriteSpotCountPerNeuriteLength: CCTE's Synaptogenesis and Neurite Maturation Assay in rat cortical cells for Neurite Spot Count per Neurite Length, Mundy Lab (AID 2284210)
Procedure, shortened: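 Rat primary cortical cultures, AraC added at DIV 5 to suppress glia; chemical exposure from DIV 7 to DIV 12. Fixed cells stained for MAP2 and synaptophysin plus Hoechst; synaptophysin puncta per neurite length quantified by high-content imaging, relative to DMSO.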

[8] = CCTE_Mundy_HCI_Cortical_Synap_Neur_Matur_BPCount: CCTE's Synaptogenesis and Neurite Maturation Assay in rat cortical cells for Branch Point Count, Mundy Lab (AID 2284211)
Procedure, shortened: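 Rat primary cortical cultures, AraC added DIV 5; chemicals dosed DIV 7 through DIV 12. Fixed cells stained for MAP2, synaptophysin and Hoechst; neurite branch points counted by automated high-content imaging, fitted relative to DMSO.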

[9] = CCTE_Mundy_HCI_Cortical_NOG_NeuriteCount: CCTE's Neurite Outgrowth Assay in rat cortical cells for Neurite Count, Mundy Lab (AID 2284212);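 also: cells fixed about two days after chemical exposure began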
Procedure, shortened: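 Neurite number per cell from high-content imaging of betaIII-tubulin immunostaining, with Hoechst nuclear counterstain.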

[10] = CCTE_Mundy_HCI_Cortical_NOG_NeuriteLength: CCTE's Neurite Outgrowth Assay in rat cortical cells for Neurite Length, Mundy Lab (AID 2284213);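 as to AC50: neurites imaged about 48 to 50 h after chemical exposure began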
Procedure, shortened: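 Neurite length was read by high-content imaging of βIII-tubulin-labelled neurites in rat primary cortical cultures. Activity was fitted relative to DMSO.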

[11] = CCTE_Mundy_HCI_Cortical_Synap_Neur_Matur_NeuriteLength: CCTE's Synaptogenesis and Neurite Maturation Assay in rat cortical cells for Neurite Length, Mundy Lab (AID 2284214)
Procedure, shortened: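 Rat cortical neurons, AraC at DIV 5; compound + media change DIV 7, end DIV 12 (288.33 h). Fix, MAP2/synaptophysin/Hoechst immunostain, automated HCI of neurite length vs DMSO.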

[12] = CCTE_Mundy_HCI_Cortical_Synap_Neur_Matur_NeuriteSpotCountPerNeuron: CCTE's Synaptogenesis and Neurite Maturation Assay in rat cortical cells for Neurite Spot Count per Neuron Count, Mundy Lab (AID 2284215)
Procedure, shortened: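 Synapse density is scored as synaptophysin spots along neurites per neuron in fixed rat cortical neurons, measured at DIV 12 after chemical dosing at DIV 7. DMSO is the negative control and activity baseline.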

[13] = CCTE_Mundy_HCI_Cortical_Synap_Neur_Matur_SynapseCount: CCTE's Synaptogenesis and Neurite Maturation Assay in rat cortical cells for Synapse Count, Mundy Lab (AID 2284218)
Procedure, shortened: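 Primary rat cortical culture; AraC DIV 5 to arrest glia; compound + media change DIV 7; terminated DIV 12. PFA/Hoechst fix, anti-MAP2 + anti-synaptophysin immunostain; HCI synapse count/neuron; DMSO = baseline.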

[14] = CCTE_Mundy_HCI_Cortical_Synap_Neur_Matur_NeuriteCount: CCTE's Synaptogenesis and Neurite Maturation Assay in rat cortical cells for Neurite Count, Mundy Lab (AID 2284222)
Procedure, shortened: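 Primary rat cortical cells were plated, treated with AraC at DIV 5, then exposed to chemicals from DIV 7 through DIV 12. After fixation and immunostaining for MAP2 and synaptophysin, imaging quantified neurites, with DMSO as the negative control.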

[15] = CCTE_Mundy_HCI_Cortical_Synap_Neur_Matur_CellBodySpotCount: CCTE's Synaptogenesis and Neurite Maturation Assay in rat cortical cells for Cell Body Spot Count, Mundy Lab (AID 2284223)
Procedure, shortened: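 Synapse number at neuronal cell bodies was quantified as synaptophysin puncta per neuron in rat cortical cultures exposed from DIV 7 to DIV 12. Values were normalised to DMSO.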

[16] = CCTE_Mundy_HCI_hNP1_Pro_ResponderAvgInten: CCTE's Proliferation Assay in human neuroprogenitor cells, Mundy Lab (AID 2284224; active = hit-call score of the fitted dose curve at least 0.9, where 1 is the maximum;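 also: human neural progenitor cells hNP1 derived from WA09 embryonic stem cells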)
Procedure, shortened: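 Proliferation read as average intensity of BrdU-positive cells, imaged at 26.25 h post-dosing: chemical exposure started after 40–44 h culture, BrdU during final 4 h, paraformaldehyde fixation. Positive-direction fit relative to DMSO.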

[17] = CCTE_Mundy_HCI_hN2_NOG_NeuriteCount: CCTE's Neurite Outgrowth Assay in human hN2 cells for Neurite Count, Mundy Lab (AID 2284219; active = hit-call score of the fitted dose curve at least 0.9, where 1 is the maximum)
Procedure, shortened: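 In this morphology assay, hNP1-derived neurons received test chemical 2 h post-plating and were fixed two days later in warm paraformaldehyde/sucrose containing Hoechst 33342. Neurites, labelled by rabbit anti-βIII-tubulin (1:800) and Alexa Fluor-488 (1:500), were counted automatically.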

[18] = CCTE_Mundy_HCI_hN2_NOG_NeuriteLength: CCTE's Neurite Outgrowth Assay in human hN2 cells for Neurite Length, Mundy Lab (AID 2284220; active = hit-call score of the fitted dose curve at least 0.9, where 1 is the maximum)
Procedure, shortened: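 Read-out is neurite length from high-content imaging of βIII-tubulin/Alexa Fluor-488-labelled neurons, referenced to DMSO controls.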

[19] = CCTE_Mundy_HCI_hN2_NOG_NeuronCount: CCTE's Neurite Outgrowth Assay in human hN2 cells for Neuron Count, Mundy Lab (AID 2284221; active = hit-call score of the fitted dose curve at least 0.9, where 1 is the maximum)
Procedure, shortened: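 Read-out is the number of betaIII-tubulin-positive neurons imaged by automated high-content analysis, with DMSO as negative control.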

Measured: AC50

CO/C=C(/C(=O)OC)c1ccccc1COc1cccc(C(F)(F)F)n1
inactive: [3] | [4]
active: [1] 183 nM and 312 nM | [2] 244 nM and 459 nM | [5] 12600 nM | [6] 25300 nM | [7] 1090 nM | [8] 1.16 µM | [9] 1550 nM | [10] 1.43 µM | [11] 731 nM | [12] 688 nM | [13] 871 nM | [14] 1460 nM | [15] 1160 nM | [16] 86900 nM

ClC1=C(Cl)[C@]2(Cl)[C@@H]3[C@H]4C[C@H]([C@@H]5O[C@H]45)[C@@H]3[C@@]1(Cl)C2(Cl)Cl
inactive: [1] | [2]

O=S(=O)(O)C(F)(F)C(F)(F)C(F)(F)C(F)(F)F
not listed: [16] | [17] | [18] | [19]
inactive: all other assays above

O=C(O)C(F)(F)C(F)(F)C(F)(F)C(F)(F)C(F)(F)F
inactive: [1] | [2]

Oc1ccc(C(c2ccc(O)cc2)(C(F)(F)F)C(F)(F)F)cc1
inactive: [1] | [2]

COc1ccc(O)c(C(C)(C)C)c1
not listed: [3] | [4] | [5] | [6] | [17] | [18] | [19]
inactive: all other assays above

CCOP(=S)(OCC)SCSC(C)(C)C
active: [1] 23.4 µM and 21.7 µM | [2] 23.3 µM and 24.2 µM | [7] 23000 nM | [8] 80.7 µM and 23.2 µM | [10] 91 µM and 79.2 µM | [11] 81.5 µM and 17.5 µM | [12] 81 µM and 22.9 µM | [13] 79.7 µM and 22.9 µM | [14] 22500 nM | [15] 22900 nM
inactive: [3] | [4] | [5] | [6] | [7] | [17] | [18] | [19] | [14] | [15] | [16]
